Several values for one entry are separate records, joined by “and”; a condition that tells them apart may be missing. Equal values may be shown once. Records with an inconclusive call do not appear. Entries that show only a call come without a potency. Activity calls are given as the source filed them. Calls follow the shape of the dose curve; as a rule, active = well fitted curve in the direction sought with a large enough effect in the repeat runs; inconclusive = weak or mixed curves; inactive = no such curve, though single readings can be large; an effect the other way counts as inactive or inconclusive.

This is an account of results in PubChem BioAssay (Tox21).

The nature of the first experiment: Caspase-3/7 induction in CHO-K1 cells by small molecules, qHTS cell viability counter screen (AID 1346979). Also: nearly all actives have a fitted effect of over 35% in size. Also: potency is read from the fitted curve at half-maximal effect. As to conditions: CellTiter-Fluor fluorescence, 17 h; series mostly up to 92.4 µM; activity change, negative = cytotoxicity: at the top concentration. Summed up:
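Viability readout by fluorescence (CellTiter-Fluor) on wild-type CHO-K1 cells exposed for 16hr at 37C and 5% CO2 to compounds delivered in DMSO; reagent incubated 1hr before reading.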
`CCCCC(CC)COCC1CO1` (stereo not given): the Potency entry was “inactive”.

Regarding `Nc1ncn([C@@H]2O[C@H](CO)[C@@H](O)[C@H]2O)c(=O)n1`, the Potency was 2.17 µM (active) and 2.98 µM (active).

In the case of `CCOC(=O)C(C#N)=C(c1ccccc1)c1ccccc1`, the Potency entry is “inactive”.

With `C[C@]12CCC(=O)C=C1CC[C@@H]1[C@@H]2C(=O)C[C@@]2(C)[C@H]1CC[C@]2(O)C(=O)CO`, the Potency entry was “inactive”.

In the case of `Nc1ccc(Nc2ccccc2)cc1`, the Potency was 53.9 µM (active) and 43.3 µM (active) and 48.6 µM (active).

Turning to `CCCCC(CC)COC(=O)c1ccc(N(C)C)cc1` (stereo not given), the Potency entry was “inactive”.

`COc1cccc2c1C(=O)c1c(O)c3c(c(O)c1C2=O)C[C@@](O)(C(=O)CO)C[C@@H]3O[C@H]1C[C@H](N)[C@H](O)[C@H](C)O1`: the Potency was 9.67 µM (active) and 21.1 µM (active).

In the case of `C=C(C)C1CC=C(C)CC1` (stereo not given), the Potency entry was “inactive”.

As to `Nc1ccc(S(=O)(=O)Nc2cnc3ccccc3n2)cc1`, the Potency entry was “inactive”.

For the compound `CCCc1c(OCCCCc2nn[nH]n2)ccc(C(C)=O)c1O`, the Potency result is “inactive”.

For `O=S(=O)(O)c1ccc(O)cc1`, the Potency entry is “inactive”.

`O=C1c2cccc(O)c2C(=O)c2c(O)cccc21`: the “activity change, negative = cytotoxicity” value was -10.9% [at 42.5 µM] (inactive).

As to `S=C(NC1CCCCC1)NC1CCCCC1`, the Potency is 60 µM (active) and 43.3 µM (active).

As to `CCCCOCCOCCO`, the Potency result was “inactive”.

Consider `C#C[C@]1(O)CC[C@H]2[C@@H]3CCc4cc(OC)ccc4[C@H]3CC[C@@]21C`, for which the Potency was 27.3 µM (active) and 18.8 µM (active).

As for `CC(C)(C)NC(=O)[C@H]1CC[C@H]2[C@@H]3CC[C@H]4NC(=O)C=C[C@]4(C)[C@H]3CC[C@]12C`, the Potency result is “inactive”.

A short description of a further experiment: Caspase-3/7 induction in CHO-K1 cells by small molecules, qHTS assay (AID 1346980). Also: nearly all actives have a fitted effect of over 15% in size. As to conditions: CHO-K1 caspase-3/7 induction, Caspase-Glo luminescence, 17 h; series mostly up to 92.4 µM; caspase-3/7 activation: at the top concentration. Summed up: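 Wild-type CHO-K1 cells exposed to compounds for 17hr at 37 C, 5% CO2. Caspase-3/7 activity then measured by Caspase-Glo 3/7 luminescence after 30min at room temperature.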
On to `CCOCCOCCO`, for which the Potency entry is “inactive”.

As for `CC1=CCC(C(C)(C)O)CC1` (stereo not given), the Potency result is “inactive”.

For the compound `CC(=O)Oc1ccccc1C(=O)Nc1ncc([N+](=O)[O-])s1`, the Potency entry was “inactive”.

Take `CC(=O)c1ccccn1`: the Potency result is “inactive”.

Turning to `Cc1cccc(N(C)C(=S)Oc2ccc3ccccc3c2)c1`, the Potency entry is “inactive”.

With `NC=O`, the Potency entry was “inactive”.

In the case of `COc1ccc(OC)c(C(O)CNC(=O)CN)c1` (stereo not given), the Potency result is “inactive”.

As for `O=CCCCC=O`, the Potency result is “inactive”.

As for `COc1ccc(C(=O)CC(=O)c2ccc(C(C)(C)C)cc2)cc1`, the Potency entry is “inactive”.

Regarding `Cc1[nH]c(=O)c(C#N)cc1-c1ccncc1`, the Potency entry was “inactive”.

On to `CNCCCC12CCC(c3ccccc31)c1ccccc12`, for which the “caspase-3/7 activation” value was -0.83% [at 42.5 µM] (inactive).

With `C#C[C@]1(O)CC[C@H]2[C@@H]3CCC4=Cc5oncc5C[C@]4(C)[C@H]3CC[C@@]21C`, the Potency result was “inactive”.

For `Nc1ncnc2nc[nH]c12`, the Potency entry was “inactive”.

For `O=C(COc1ccc(Cl)cc1)N1CCN(Cc2ccc3c(c2)OCO3)CC1`, the Potency result was “inactive”.

Regarding `Cc1c(C(N)=O)cc([N+](=O)[O-])cc1[N+](=O)[O-]`, the Potency result is “inactive”.

Regarding `O=Cc1ccccc1O`, the Potency result was “inactive”.

Take `C[Si](C)(C)O[Si](C)(C)C`: the Potency entry was “inactive”.

Consider `O=C(O)c1ccccc1Nc1cccc(C(F)(F)F)c1`, for which the Potency entry is “inactive”.

In the case of `CN(C)CCN(Cc1cccs1)c1ccccn1`, the Potency entry was “inactive”.

Consider `O=C(/C=C/c1ccccc1)OCc1ccccc1`, for which the Potency entry was “inactive”.

Take `CCCC(=O)O`: the Potency entry is “inactive”.

Regarding `C[C@]12CC[C@H]3[C@@H](CCC4=CC(=O)CC[C@@]43C)[C@@H]1CC[C@@H]2C(=O)CO`, the Potency result was “inactive”.

In the case of `OC[C@H]1O[C@@H]2O[C@H]3[C@H](O)[C@@H](O)[C@@H](O[C@H]4[C@H](O)[C@@H](O)[C@@H](O[C@H]5[C@H](O)[C@@H](O)[C@@H](O[C@H]6[C@H](O)[C@@H](O)[C@@H](O[C@H]7[C@H](O)[C@@H](O)[C@@H](O[C@H]8[C@H](O)[C@@H](O)[C@@H](O[C@H]1[C@H](O)[C@H]2O)O[C@@H]8CO)O[C@@H]7CO)O[C@@H]6CO)O[C@@H]5CO)O[C@@H]4CO)O[C@@H]3CO`, the Potency result was “inactive”.

`CCCCC(CC)COCC1CO1` (stereo not given): the Potency result was “inactive”.

Turning to `Nc1ncn([C@@H]2O[C@H](CO)[C@@H](O)[C@H]2O)c(=O)n1`, the Potency result is “inactive”.

On to `CCOC(=O)C(C#N)=C(c1ccccc1)c1ccccc1`, for which the Potency entry was “inactive”.

On to `C[C@]12CCC(=O)C=C1CC[C@@H]1[C@@H]2C(=O)C[C@@]2(C)[C@H]1CC[C@]2(O)C(=O)CO`, for which the Potency entry is “inactive”.

Consider `Nc1ccc(Nc2ccccc2)cc1`, for which the Potency entry was “inactive”.

For the compound `CCCCC(CC)COC(=O)c1ccc(N(C)C)cc1` (stereo not given), the Potency entry is “inactive”.

As to `COc1cccc2c1C(=O)c1c(O)c3c(c(O)c1C2=O)C[C@@](O)(C(=O)CO)C[C@@H]3O[C@H]1C[C@H](N)[C@H](O)[C@H](C)O1`, the “caspase-3/7 activation” value is 7.29% [at 42.5 µM] (inactive).

Consider `C=C(C)C1CC=C(C)CC1` (stereo not given), for which the Potency entry is “inactive”.

For `Nc1ccc(S(=O)(=O)Nc2cnc3ccccc3n2)cc1`, the Potency result is “inactive”.

`CCCc1c(OCCCCc2nn[nH]n2)ccc(C(C)=O)c1O`: the Potency result is “inactive”.

With `O=S(=O)(O)c1ccc(O)cc1`, the Potency result was “inactive”.

For the compound `O=C1c2cccc(O)c2C(=O)c2c(O)cccc21`, the Potency entry was “inactive”.

As for `S=C(NC1CCCCC1)NC1CCCCC1`, the Potency entry is “inactive”.

`CCCCOCCOCCO`: the Potency entry was “inactive”.

In the case of `C#C[C@]1(O)CC[C@H]2[C@@H]3CCc4cc(OC)ccc4[C@H]3CC[C@@]21C`, the Potency entry was “inactive”.

For `CC(C)(C)NC(=O)[C@H]1CC[C@H]2[C@@H]3CC[C@H]4NC(=O)C=C[C@]4(C)[C@H]3CC[C@]12C`, the Potency entry was “inactive”.
